Compound activity from PubChem BioAssay.
Shown are actives, neighbours in structure and some others; about 6.4% of the full set was active somewhere.
RORg inh: blocks mouse ROR gamma transcriptional activity; P51450; Drosophila S2 Gal4-RORgamma UAS-luciferase reporter, 20 h; Potency, µM (doses to about 53.6 µM), hits mostly inhibitors; 310,000 compounds, 5.4% hits; AID 2551; further: nearly all actives have a fitted effect of over 60% in size
Target sequence (P51450 whole entry, looked up, the tested form may be a part): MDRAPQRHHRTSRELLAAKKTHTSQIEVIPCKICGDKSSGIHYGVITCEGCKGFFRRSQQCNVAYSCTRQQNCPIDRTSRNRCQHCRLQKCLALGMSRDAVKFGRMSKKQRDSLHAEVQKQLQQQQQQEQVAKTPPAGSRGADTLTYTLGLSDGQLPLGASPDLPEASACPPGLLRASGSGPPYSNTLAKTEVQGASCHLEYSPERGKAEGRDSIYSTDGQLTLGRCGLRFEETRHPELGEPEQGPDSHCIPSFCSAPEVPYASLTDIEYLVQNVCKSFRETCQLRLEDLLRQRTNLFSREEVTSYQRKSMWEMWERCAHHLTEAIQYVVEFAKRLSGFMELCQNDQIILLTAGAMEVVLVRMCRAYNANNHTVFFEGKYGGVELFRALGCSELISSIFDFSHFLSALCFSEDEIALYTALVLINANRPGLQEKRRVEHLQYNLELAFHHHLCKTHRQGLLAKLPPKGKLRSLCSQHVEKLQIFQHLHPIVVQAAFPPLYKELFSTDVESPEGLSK
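Using a luciferase readout, inhibitors were identified by reduced reporter activity in Drosophila cells coexpressing a copper-inducible Gal4–ROR gamma fusion and UAS-driven Photinus luciferase, incubated 20 hr after 700 uM copper sulfate.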
KinaseGlo FLuc: blocks Kinase-Glo luciferase, a counter-screen artifact; Kinase-Glo luciferase, ATP luminescence, 8 min; AID 1379; Q27757; 200,000 compounds, 0.28% hits; Potency, µM (highest dose often 38.3 µM), hits mostly inhibitors; further: nearly all actives have a fitted effect of over 60% in size
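Substrate mix (final 50 mM imidazole pH 7.2, 50 mM KCl, 7 mM MgCl2, 10 uM ATP, 0.01% Tween 20, 0.05% BSA) plus pin-tool compound, then Kinase-Glo detection mix; 8 min ambient, luminescence read.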
VP16 counter: counter-screen for ROR gamma inhibitors: Gal4-VP16 reporter; Drosophila S2 Gal4-VP16 UAS-luciferase, luminescence, 20 h; 310,000 compounds, 3.5% hits; Potency, µM (highest dose often 53.6 µM), usual class: inhibitors;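 further: Gal4-VP16 expression switched on by copper sulfate through the metallothionein promoter; nearly all actives have a fitted effect of over 50% in size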
Hits are given with their value; n = inactive; u = inconclusive; x = not tested or not shown; [ ] = remark or other dose. The call rests on the fitted dose curve; in most records, active means well fitted curve in the direction sought with a large enough effect; inconclusive means small, poorly fitted or top-dose-only effect, or another doubt; inactive means no such curve, though single readings can be large; an effect the other way counts as inactive or inconclusive.

SMILES	RORg inh	KinaseGlo FLuc	VP16 counter
COc1ccc(C(=O)NC(=S)Nc2ccc(N3CCOCC3)cc2)cc1Cl	4.5µM	x	7.9µM
COc1cccc(/C=N/NC(=O)COc2cccc3cccnc23)c1O	2.24µM	n	12.6µM
O=C(Cl)c1cccc([N+](=O)[O-])c1	n	x	n
COCCCNC(=S)NNC(=S)Nc1ccc(F)cc1F	7.1µM	n	n
COc1ccc(N2CC(C(=O)N3CCN(c4ccccc4F)CC3)CC2=O)cc1 (centres undefined)	n	x	n
COC(/C(=N/O)c1ccc(Cl)cc1)c1ccccc1 (centres undefined)	5.62µM	x	4.47µM
CC(C)C[C@H](NC(=O)c1nc[nH]c1C(=O)NCC(=O)OCc1ccccc1)C(=O)OCc1ccccc1	n	x	u
CCCN(CC1CC1)C(=S)Nc1ccc(C(C)=O)cc1	u	n	n
CCN1CCN(C(=O)CCc2nnc(CCc3c[nH]c4ccccc34)o2)[C@@H](C)C1=O	n	x	n
COC(=O)c1nc(N)sc1C	n	n	n[10 µM]
NCC[C@H](O)C(=O)N[C@@H]1C[C@H](N)[C@@H](O[C@H]2O[C@H](CN)CC[C@H]2N)[C@H](O)[C@H]1O[C@H]1O[C@H](CO)[C@@H](O)[C@H](N)[C@H]1O	n	x	n
O=C(Nc1ccc(F)cc1)NC1CCCCC1	n	n	n
Cc1cc(C(=O)N/N=C/c2ccc([N+](=O)[O-])o2)c(C)o1	n	x	u
COC(=O)C1=C(C)N(Cc2ccccc2)C(=S)N[C@H]1c1cccc(C(F)(F)F)c1	3.55µM	x	10µM
COc1ccc(S(=O)(=O)Nc2ncccc2C)c2ccccc12	n	x	n
c1ccc(-c2nc(-c3ccco3)cs2)nc1	u	n	n
CN1CCN(C(=O)/C(=C\c2cccs2)NC(=O)c2ccco2)CC1	n	n	n
Cc1nnc(C)n1/N=C/c1cc(Br)cc(Br)c1O	u	n	u
N#Cc1cc2c([nH]c1=S)CCCCCC2	7.1µM	n	16µM
COc1ccc(NC(=S)N(Cc2ccc(C)cc2)Cc2ccccn2)cc1	u	n	n
CCOc1ccc(C(=O)/C=C/c2cc(OC)c(OC)c(OC)c2)cc1	u	n	n
CCOC(=O)c1n[nH]n2c1nc(=S)c1ccccc12	6.31µM	x	u
CC12CCC(C/C1=N/NC(=O)Nc1ccccc1)C2(C)C (centres undefined)	n	n	n
COc1cc(NC(=S)NC(=O)CCc2ccccc2)cc(OC)c1	0.56µM	x	7.1µM
COc1ccc(Cl)cc1NC(=S)N(CCCN1CCOCC1)Cc1cn(C)c2ccccc12	13µM	n	u
SMILES	RORg inh	KinaseGlo FLuc	VP16 counter
C/C(=N\O)C(C)Oc1ccc(Cl)cc1 (centres undefined)	n	n	n
COc1ccc(CN2CC(=O)N(c3cc(Cl)ccc3OC)C2=S)cc1OC	n	x	n
COc1ccc(-c2c(C)[nH]n3c(=O)c(Cc4ccccc4)c(C)nc23)cc1	2.51µM	n	3.16µM
O=C(CNCc1ccccn1)Nc1ccc([N+](=O)[O-])cc1C(=O)Nc1ccccc1F	20µM	x	n
Cc1occc1C(=O)NNC(=S)Nc1ccccc1	14µM	n	n
CC1=NN(C(N)=S)C(=O)C1N=Nc1ccc(F)cc1 (centres undefined)	1µM	x	1.3µM
COc1ccc(C(=O)Nc2ccc(N3CCN(C)CC3)cc2)cc1	n[1.91 µM]	x	n
COC(=O)c1ccc(CN2C(=O)NC(Cc3c[nH]c4ccccc34)C2=O)cc1 (centres undefined)	n	x	n
Fc1ccccc1-c1csc(=Nc2cccnc2)n1CCCn1ccnc1	u	n	n
Cc1ccc(/C=C2\SC(=S)N(CC(=O)Nc3cccnc3)C2=O)cc1	n	x	n
CC1CN(C(=S)SCC(=O)c2ccc([N+](=O)[O-])cc2)CC(C)O1 (centres undefined)	n	x	n
C=CCC1(CC=C)CCCN1Cc1nc(COc2ccccc2)no1	n	x	n
O=C(N/N=C\c1ccco1)Nc1cccc(Cl)c1	u	n	n
COc1ccc(/C=N/NC(=O)c2cc(-c3ccccc3OC)nc3ccccc23)cc1COC(C)=O	n	n	n
Cc1nn(-c2ccccc2)c(Cl)c1C(=O)Nc1nnc(C2CCCCC2)s1	13µM	n	u
CCOC(=O)/C(=N/Nc1ccc(OC)cc1)Sc1nnc(CCc2ccccc2)n1-c1ccccc1	7.1µM	n	u
COc1cc(/C=N/NC(=O)c2cc3ccccc3cc2O)ccc1OCCN1CCCCC1	u	n	u
